Inconclusive results are not listed. Calls of active or inactive are those of the source. The call rests on the fitted dose curve; in most records, active means well fitted curve in the direction sought with a large enough effect in the repeat runs; inconclusive means weak or mixed curves; inactive means no such curve, though single readings can be large; an effect the other way counts as inactive or inconclusive. Non-standard residues stand in square brackets, D forms with d. Residues, ends and D or L forms follow the SMILES beside them. *: point of attachment. Sta = CC(C)C[C@H](N)[C@@H](O)CC(=O)O; Isovaleryl = CC(C)CC(=O)*
Assays:
[1] = qHTS RealTime-Glo MT Cell Viability Assay in HEK293 cells - 32 hour (AID 1224868); further: top concentration of the series differs between compounds; nearly all actives have a fitted effect of over 50% in size
How it was run: (§1)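 HEK293 cells were seeded at 600 cells/well together with NanoLuc luciferase and cell-permeant prosubstrate, preincubated 5 h at 37 C/5% CO2, then given compound in DMSO by pintool. Luminescence from viable-cell prosubstrate reduction was read repeatedly over 40 h.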

[2] = A CellTox Green Cytotoxicity Assay to monitor cytotoxicity in HEK293 cells - 0 hour (AID 1224869); further: nearly all actives have a fitted effect of over 50% in size
How it was run: (§2)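 Seeding of HEK293 cells together with cytotoxicity dye preceded a 5 h incubation at 37 C/5% CO2. Test compounds in DMSO were then added and fluorescence monitored across 40 h.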

[3] = qHTS RealTime-Glo MT Cell Viability Assay in HepG2 cells - 40 hour (AID 1224870); further: nearly all actives have a fitted effect of over 50% in size
How it was run: (§3)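 Real-time viability: cells seeded at 600 per well together with NanoLuc and cell-permeant prosubstrate, compounds added after 5 h incubation. Luminescence tracked at 0, 8, 16, 24, 32 and 40 h of exposure.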

[4] = qHTS RealTime-Glo MT Cell Viability Assay in HepG2 cells - 8 hour (AID 1224873); further: nearly all actives have a fitted effect of over 55% in size
How it was run: as §3

[5] = qHTS RealTime-Glo MT Cell Viability Assay in HEK293 cells - 40 hour (AID 1224874); settings: RealTime-Glo luminescence, active compounds read low; further: nearly all actives have a fitted effect of over 50% in size
How it was run: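 Tox21 screen in HEK293 using RealTime-Glo MT chemistry, with cells and reagent co-dispensed. Luminescence proportional to viable cell number was captured at intervals during 40 h compound exposure at 37 C.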

[6] = A CellTox Green Cytotoxicity Assay to monitor cytotoxicity in HEK293 cells - 24 hour (AID 1224875); further: series mostly up to about 77 µM; nearly all actives have a fitted effect of over 45% in size
How it was run: as §2

[7] = A CellTox Green Cytotoxicity Assay to monitor cytotoxicity in HepG2 cells - 16 hour (AID 1224876); further: nearly all actives have a fitted effect of over 45% in size
How it was run: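 Nonlytic assay: viable cells exclude the dye, so fluorescence scales with cell death. HepG2 at 600 cells/well, compounds added after 5 h, signal read across 40 h.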

[8] = qHTS RealTime-Glo MT Cell Viability Assay in HepG2 cells - 32 hour (AID 1224877); further: nearly all actives have a fitted effect of over 55% in size
How it was run: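 HepG2 cells were seeded at 600 cells/well together with NanoLuc luciferase and a cell-permeant prosubstrate, preincubated 5 h at 37 C/5% CO2, then pin-dosed with compounds in DMSO. Nonlytic luminescence from viable cells was read at each time point.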

[9] = qHTS RealTime-Glo MT Cell Viability Assay in HEK293 cells - 16 hour (AID 1224872)
How it was run: as §1

[10] = A CellTox Green Cytotoxicity Assay to monitor cytotoxicity in HEK293 cells - 40 hour (AID 1224871); further: nearly all actives have a fitted effect of over 45% in size
How it was run: as §2
On the % scale 0 is the no-effect control and ±100 the full control effect.

CCCCN(CCCC)CCCCCCN(CCCC)CCCC
inactive: outcome [1] | outcome [2] | outcome [3] | outcome [4] | max response [5] -10.4% | Potency [6] | Potency [7] | outcome [8]

CNC(C)=O
inactive: outcome [1] | outcome [2] | outcome [3] | outcome [4] | max response [5] -0.0492% | Potency [6] | Potency [7] | outcome [8]

CCN(CC)CC
inactive: outcome [1] | outcome [2] | outcome [3] | outcome [4] | max response [5] -12.9% | Potency [6] | Potency [7] | outcome [8]

COc1cc(OC)cc(OC)c1
inactive: outcome [1] | outcome [2] | outcome [3] | outcome [9] | outcome [4] | max response [5] 6.85% | Potency [6] | Potency [7]

Nc1cc(S(=O)(=O)O)ccc1O
inactive: outcome [1] | outcome [2] | outcome [3] | outcome [9] | outcome [4] | max response [5] 14.9% | Potency [7] | outcome [8]

CN(C)CCc1c[nH]c2ccc(C[C@H]3COC(=O)N3)cc12
inactive: outcome [1] | outcome [2] | Potency [10] | outcome [9] | outcome [4] | max response [5] 2.27% | Potency [6] | Potency [7] | outcome [8]

C=CCn1cc[n+](C)c1
inactive: outcome [1] | outcome [2] | outcome [3] | outcome [9] | outcome [4] | max response [5] -3.76% | Potency [6] | Potency [7] | outcome [8]

CC(C)CC(O)Cc1ccccc1 (stereo unspecified)
inactive: outcome [1] | outcome [2] | Potency [10] | outcome [4] | max response [5] 1.47% | Potency [6] | Potency [7] | outcome [8]

C[C@H]1COc2c(C3(N)CC3)c(F)cc3c(=O)c(C(=O)O)cn1c23
inactive: outcome [1] | outcome [3] | Potency [10] | outcome [9] | outcome [4] | max response [5] 1.9% | Potency [6] | Potency [7] | outcome [8]

COc1cc(S(N)(=O)=O)cc(C(=O)O)c1OC
inactive: outcome [1] | outcome [2] | Potency [10] | outcome [4] | max response [5] 0.543% | Potency [6] | Potency [7] | outcome [8]

CCN1CCN(C(=O)N[C@@H](C(=O)N[C@@H]2C(=O)N3C(C(=O)O)=C(CSc4nnnn4C)CS[C@H]23)c2ccc(O)cc2)C(=O)C1=O
inactive: outcome [1] | outcome [2] | Potency [10] | outcome [9] | max response [5] 15.1% | Potency [6] | Potency [7]

O=C(O)Cc1c(Cl)ccc(Cl)c1Cl
inactive: outcome [1] | outcome [2] | outcome [9] | max response [5] 2.56% | Potency [7] | outcome [8]

Cc1cc2c(cc1CC(=O)c1sccc1S(=O)(=O)Nc1onc(C)c1Cl)OCO2
inactive: outcome [1] | outcome [2] | Potency [10] | outcome [9] | max response [5] 6.15% | Potency [6] | Potency [7] | outcome [8]

CCc1ncc(C)[nH]1
inactive: outcome [1] | outcome [3] | Potency [10] | outcome [9] | outcome [4] | max response [5] 1.1% | Potency [6] | Potency [7] | outcome [8]

CNC(=O)c1c(I)c(NC(C)=O)c(I)c(C(=O)O)c1I
inactive: outcome [1] | outcome [2] | Potency [10] | outcome [4] | max response [5] 3.75% | Potency [6] | Potency [7]

Cc1ccc(O)c([N+](=O)[O-])c1
inactive: outcome [1] | outcome [2] | Potency [10] | outcome [9] | outcome [4] | max response [5] -15.2% | Potency [6] | Potency [7] | outcome [8]

C=C(C)C(=O)OCCCC
inactive: outcome [1] | outcome [2] | Potency [10] | outcome [9] | max response [5] 11.4% | Potency [6] | Potency [7] | outcome [8]

N=C(N)N1CCc2ccccc2C1
inactive: activity change, negative = cytotoxic [1] 0.854% [at 6.97 µM] | cytotoxicity [2] -7.02% [at 6.97 µM] | cytotoxicity increase [10] -5.28% [at 6.97 µM] | activity change, negative = cytotoxicity [9] 1.8% [at 6.97 µM] | viability change, negative = cytotoxic [4] 0.945% [at 6.97 µM] | max response [5] 0.0826% | activity change [6] -12.7% [at 6.97 µM, active compounds read high] | activity change, negative = cytotoxic [8] 0.278% [at 6.97 µM]

C=CCON/C(CCC)=C1\C(=O)CC(C)(C)C(C(=O)OC)=C1O
inactive: outcome [1] | outcome [2] | outcome [9] | outcome [4] | max response [5] 3.04% | Potency [6] | outcome [8]

C[C@@H](CN1CC(=O)NC(=O)C1)N1CC(=O)NC(=O)C1
inactive: outcome [1] | outcome [2] | Potency [10] | outcome [9] | outcome [4] | max response [5] -3.41% | Potency [6] | Potency [7] | outcome [8]

CC(C)(C)C(=O)NCCCC(=O)O
inactive: outcome [1] | outcome [2] | Potency [10] | max response [5] 5.71% | Potency [7]

C=CC(=O)CC
inactive: outcome [1] | outcome [3] | Potency [10] | outcome [9] | outcome [4] | max response [5] 0.33% | Potency [6] | Potency [7] | outcome [8]

CC(O)CCCCn1c(=O)c2c(ncn2C)n(C)c1=O (stereo unspecified)
inactive: outcome [1] | outcome [2] | Potency [10] | outcome [9] | outcome [4] | max response [5] 0.953% | Potency [6] | Potency [7] | outcome [8]

CC(C)CC(=O)N[C@H](C(=O)N[C@H](C(=O)N[C@@H](CC(C)C)[C@@H](O)CC(=O)N[C@@H](C)C(=O)N[C@@H](CC(C)C)[C@@H](O)CC(=O)O)C(C)C)C(C)C (Isovaleryl-VV[Sta]A[Sta]-OH)
inactive: outcome [1] | outcome [2] | Potency [10] | outcome [9] | outcome [4] | max response [5] 14.7% | Potency [6] | Potency [7] | outcome [8]

COc1cc(NS(=O)(=O)c2ccc(N)cc2)ncn1
inactive: outcome [1] | outcome [2] | Potency [10] | outcome [9] | max response [5] 7.65% | Potency [6] | Potency [7] | outcome [8]

Reference: PubChem BioAssay (Tox21)
